Measured values reported in PubChem BioAssay (NCI).
This is part of a sample that, as a whole, favours compounds with a hit. Of some 79,000 tested, about 15% had one in any assay. Activity calls are given as the source filed them. No stated cut-off is given here; in the data, active means growth inhibition above about 70%; inactive means the rest.

Tests used:
[1] = NCI Yeast Anticancer Drug Screen. Data for the rad50 strain (AID 155);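 further: 0% = growth of vehicle-only cultures of the same strain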; conditions: S. cerevisiae rad50 strain growth inhibition; at 50.0 µM; active compounds read high
Summary of the method: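 Yeast carrying a defined DNA repair defect were exposed to test compounds, and growth was compared with vehicle-treated controls to give percent inhibition.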

[2] = NCI Yeast Anticancer Drug Screen. Data for the mec2-1 strain (AID 157); conditions: S. cerevisiae mec2-1 strain, at 50.0 µM, active compounds read high
Summary of the method: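 Cells of the genetically defined mec2-1 yeast strain are incubated with test compound. Inhibition of growth is calculated against vehicle-treated controls.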

[3] = NCI Yeast Anticancer Drug Screen. Data for the sgs1 mgt1 strain (AID 161);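 further: 0% = growth of cultures given vehicle only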; conditions: S. cerevisiae sgs1 mgt1 strain, at 50.0 µM, active compounds read high
Summary of the method: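 Mutant yeast exposed to compound; growth scored against vehicle-only wells.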

[4] = NCI Yeast Anticancer Drug Screen. Data for the cln2 rad14 strain (AID 165);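 further: 0% = growth equal to vehicle treated cultures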; conditions: S. cerevisiae cln2 rad14 strain, at 50.0 µM, active compounds read high
Summary of the method: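 The screen exposed genetically defined yeast (cln2 rad14) to test compounds and scored growth inhibition relative to vehicle-treated controls.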

[5] = NCI Yeast Anticancer Drug Screen. Data for the bub3 strain (AID 167); conditions: S. cerevisiae bub3 mutant strain, at 50.0 µM, active compounds read high
Summary of the method: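 Compounds were applied to a genetically altered yeast strain carrying a cell-cycle control defect. Growth inhibition was scored against vehicle-treated controls.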

[6] = NCI Yeast Anticancer Drug Screen. Data for the mlh1 rad18 strain (AID 175); conditions: S. cerevisiae mlh1 rad18 strain growth inhibition; at 50.0 µM; active compounds read high
Summary of the method: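 Compound-treated yeast growth, normalised to vehicle controls. Strain bears defined DNA repair mutations.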

Measured: growth inhibition

CC(=O)Nc1ccc(S(=O)(=O)Nc2cccc3ccccc23)cc1
inactive: [1] 23.2% | [2] 7.4% | [3] 18.6% | [4] 42.8% | [5] 57.6% | [6] 21.6%

Nc1ccc2[nH]c(=O)c(=O)[nH]c2c1
inactive: [1] 2% | [2] 14.7% | [3] -24.1% | [4] 4.95% | [5] 1.1% | [6] 14.8%

Cn1ncc2[nH]c(=O)n(OS(=O)(=O)c3ccccc3)c(=O)c21
inactive: [1] 17.3% | [2] -16.9% | [3] -15.5% | [4] 4.3% | [5] 0.9% | [6] 5%

O=C(CCCCl)CCCCl
inactive: [1] 12.2% | [2] -10.9% | [3] 21.6% | [4] 12.6% | [5] -3.6% | [6] 19.1%

S=C1CSc2c(cnc3ccccc23)N1
inactive: [1] -4.05% | [2] -6% | [3] 7% | [4] 18.8% | [5] 18.2% | [6] 6.95%

COc1nc(N)c(NC(C)=O)c(=O)n1C
inactive: [1] 3.9% | [2] -19.2% | [3] -21.4% | [4] -4.3% | [5] -22.6% | [6] 9%

N#CC(C#N)=C1C=CC=CC=C1
inactive: [1] 14.2% | [2] 5% | [3] 0.85% | [4] -11.4% | [5] 8.75% | [6] -4.4%

COc1ccc(C(c2cc(OC)c(OC)c(OC)c2)N2C(=O)CCC2C(=O)O)cc1 (stereo not drawn)
inactive: [1] -21.6% | [2] -13.6% | [3] -16.6% | [4] -11.8% | [5] -4.15% | [6] -8.3%

CCOC(=O)C(=CC(C)(C)C)C(=O)OCC
inactive: [1] 3.9% | [2] 19.1% | [3] 2.8% | [4] 14.8% | [5] 21.1% | [6] 10%

CC(C)c1ccc(/C=C2\C=Nc3ccccc32)cc1
inactive: [1] 15.8% | [2] 11.7% | [3] 28.9% | [4] 5.2% | [5] 50.7% | [6] 20.6%

O/N=C1/CCCc2nonc21
inactive: [1] -18.6% | [2] -3.15% | [3] -0.3% | [4] 4.35% | [5] -8.2% | [6] -6.5%

Cc1nc(C(N)=S)sc1C(=O)CC(=O)C(=O)Nc1ccc(Br)cc1
inactive: [1] 2.5% | [2] -38.5% | [3] -24.4% | [4] 1.35% | [5] -25.8% | [6] -14.8%

Nc1ccnc(Sc2ncccc2[N+](=O)[O-])n1
inactive: [1] 1.2% | [2] -8.15% | [3] -5.75% | [4] -47.8% | [5] 7.8% | [6] 1.3%

CCCn1c(=S)[nH]c2c(=O)n(C)c(=O)n(C)c21
inactive: [1] -3.55% | [2] -8.9% | [3] -0.45% | [4] -17.8% | [5] -4.85% | [6] 5.65%

c1ccc2c(c1)ccc1cccc[n+]12
inactive: [1] -25.4% | [2] -7.75% | [3] -13% | [4] -12.4% | [5] -16.7% | [6] -36.6%

CCN(CC)CCCNc1nc2ccccc2c2[nH]c3ccc(OC)cc3c12
inactive: [1] -37.4% | [2] -26.2% | [3] -41.9% | [4] -36.8% | [5] -40% | [6] -28.2%

CC(=O)OC(C)C(=O)OCCOc1ccccc1 (stereo not drawn)
inactive: [1] 8.7% | [2] -12% | [3] 14.3% | [4] -36.6% | [5] -7.3% | [6] -4%

CC1Oc2c(c(=O)oc3ccccc23)[C@@]1(C)CC1C[C@H](C)C(=O)O1 (stereo partly drawn)
inactive: [1] 31.6% | [2] 25.9% | [3] 35.2% | [4] 11.5% | [5] 11.4% | [6] 39.1%

O=C(O)C(=Cc1ccc([N+](=O)[O-])cc1)C(=O)O
inactive: [1] 11.1% | [2] -21.8% | [3] 5.95% | [4] -7.35% | [5] -0.7% | [6] -11.6%

COC1/C=C/OC2(C)Oc3c(C)c(O)c4c(O)c(c(/C=N/N5CCN(Cc6cccc(C(F)(F)F)c6)CC5)c(O)c4c3C2=O)NC(=O)C(C)=C/C=C/C(C)C(O)C(C)C(O)C(C)C(OC(C)=O)C1C (stereo not drawn)
inactive: [1] 11.7% | [2] 30.7% | [3] 35.3% | [4] 27.2% | [5] 11.8% | [6] 43.1%

CC(=O)OC/C=C1/CC[C@H]2[C@@H]3CCC4=CC(=O)[C@H](C)C[C@]4(C)[C@H]3[C@@H](O)C[C@]12C
inactive: [1] -1.85% | [2] -2% | [3] 4.05% | [4] 1.8% | [5] -9.2% | [6] -21.8%

CC(=O)Nc1c(C)cc(S(=O)(=O)O)cc1C
inactive: [1] 6.25% | [2] -0.1% | [3] -8.65% | [4] -58.7% | [5] 28.6% | [6] -18.5%

NC(=O)N1CCCCC1
inactive: [1] 7.2% | [2] -6.6% | [3] 24.4% | [4] 7.2% | [5] 13.9% | [6] 4.65%

CN(C)c1ccc(/C=N\NC(=S)NN2CCN(NC(=S)N/N=C\c3ccc(N(C)C)cc3)CC2)cc1
inactive: [1] 30.2% | [2] 11.1% | [3] 5.2% | [4] 4.85% | [5] 1.55% | [6] 27.8%

CCOC(=O)C(=O)Nc1ccccc1OCC
inactive: [1] 3.3% | [2] 11.2% | [3] -11.2% | [4] -27.7% | [5] 0.9% | [6] 4.2%

O=C(COc1ccc(Cl)cc1)N(c1ccccc1)C1CCCCC1
active: [1] 95.9% | [2] 98.3% | [3] 97.5% | [4] 96.2% | [5] 95.2% | [6] 96.9%

O=[N+]([O-])c1cc(S(=O)(=O)O)cc(S(=O)(=O)O)c1O
inactive: [1] 12.6% | [2] 2.6% | [3] 13.2% | [4] 19.6% | [5] 16.5% | [6] 18.1%

CC1OC(OC2C(O)C(OCCc3ccc(O)c(O)c3)OC(CO)C2OC(=O)/C=C/c2ccc(O)c(O)c2)C(O)C(O)C1O (stereo not drawn)
inactive: [1] 4.75% | [2] -9.8% | [3] -3% | [4] 8.25% | [5] -2.7% | [6] 20.8%

CC(=O)CC1CCc2ccc3ccccc3c2C1c1cccc2ccccc12 (stereo not drawn)
inactive: [1] 2.35% | [2] 8.2% | [3] -6.85% | [4] 26.4% | [5] 2.4% | [6] 25.4%

O=[S@]1Nc2cc(N=Nc3ccccc3)ccc2S1
inactive: [1] -3.45% | [2] 16.1% | [3] 0.15% | [4] -10.5% | [5] -5.05% | [6] -12.1%

CS(=O)c1nsc(S(C)=O)c1C#N (stereo not drawn)
inactive: [1] 1.05% | [2] -9.7% | [3] -1.5% | [4] -35.6% | [5] -9.95% | [6] -10.6%

CCCCSc1nc2c(=O)[nH][nH]c(=O)c2n1Cc1ccccc1
inactive: [1] 11.9% | [2] 3.45% | [3] 23.2% | [4] 14.7% | [5] -0.8% | [6] 1.5%

CCOC(=O)CCC(N)C(N)=O (stereo not drawn)
inactive: [1] 28.2% | [2] -6.45% | [3] 16% | [4] 8.65% | [5] 11.4% | [6] 23.9%

CSc1c(C)c(C)nn1-c1ccccc1
inactive: [1] -8.35% | [2] -7.6% | [3] 9.45% | [4] -1.4% | [5] 1.35% | [6] -5.75%

C=CCC12CC(O)C(O)CC1(OC)OC(c1cc(OC)c(OC)c(OC)c1)C2C (stereo not drawn)
inactive: [1] -1.1% | [2] -8.75% | [3] -8.1% | [4] -4.75% | [5] 4.35% | [6] 7.9%

N#Cc1c(N2CCCC2)ncn(Cc2ccccc2)c1=O
inactive: [1] 0.7% | [2] 12.8% | [3] 0.2% | [4] -30.8% | [5] 7.15% | [6] 4.7%

C/C(=N\NC(=O)C[N+](C)(C)C)c1sc(-c2cccnc2)nc1C
inactive: [1] 5.4% | [2] -26.1% | [3] 6.5% | [4] 20.9% | [5] -4.4% | [6] -4.05%

O=C(NC12CC3CC(CC(C3)C1)C2)C(O)C(O)C(O)C(O)CO (stereo not drawn)
inactive: [1] -16.6% | [2] -1.75% | [3] 20.1% | [4] 0.9% | [5] 5.6% | [6] 2.65%
